According to publication PMC11995724, “Antibiotic target discovery by integrated phenotypic and activity-based profiling of electrophilic fragments” (Cell chemical biology, 2025):
Hit rate of the full screen: of about 3,200 compounds, about 75 (2%) showed an effect of 50% or more. For the sample, strong results were picked, then their nearest neighbours and some compounds at random.

What follows are molecules tested on T1, S. aureus MSSA476. Details: relative growth, OD600, TSB; 25 µM; inhibitor.
T1 construct: MSSA476
Set-up: species or system S. aureus MSSA476 (TSB) or V. cholerae SAD30 (LB); 384-well bacterial growth screen at 25 uM, OD600 relative to DMSO control

SMILES | % of control remaining [%]
CC(=O)Nc1ccc(C(=O)CCl)cc1 [10-O12, N-[4-(2-chloroacetyl)phenyl]acetamide] | 6.875
N#CC(=Cc1cc(F)ccc1F)C(=O)Nc1cc(Cl)ccc1Cl [8-A12, 2-cyano-N-(2,5-dichlorophenyl)-3-(2,5-difluorophenyl)prop-2-enamide] | 131.12
CNS(=O)(=O)c1cc(NC(=O)CCl)ccc1C [6-M07, 2-chloro-N-[4-methyl-3-(methylsulfamoyl)phenyl]acetamide] | 112.341
O=C(CCl)c1c[nH]c2ccc(F)cc12 [10-O11, 2-chloro-1-(5-fluoro-1H-indol-3-yl)ethan-1-one] | 120.625
CC(Cl)C(=O)N1CCCN(C(=O)c2cc(Cl)cn2C)CC1 (stereo not drawn) [7-N07, 2-chloro-1-[4-(4-chloro-1-methyl-1H-pyrrole-2-carbonyl)-1,4-diazepan-1-yl]propan-1-one] | 91.6797
CC(=O)NCc1ccc(C2CCCN2C(=O)CCl)o1 (stereo not drawn) [5-P13, N-({5-[1-(2-chloroacetyl)pyrrolidin-2-yl]furan-2-yl}methyl)acetamide] | 100.182
CS(=O)(=O)N1CCc2cc(C(=O)CCl)ccc21 [10-B19, 2-chloro-1-(1-methanesulfonyl-2,3-dihydro-1H-indol-5-yl)ethan-1-one] | 0.3125
O=C(CCl)c1ccc(F)c(F)c1 [10-L13, 2-chloro-1-(3,4-difluorophenyl)ethan-1-one] | 110.313
Cc1cc(C(=O)CCl)c(C)n1CCc1ccc(Cl)cc1 [10-N16, 2-chloro-1-{1-[2-(4-chlorophenyl)ethyl]-2,5-dimethyl-1H-pyrrol-3-yl}ethan-1-one] | 5.9375
CC(=O)c1ccccc1NC(=O)C(C)Cl (stereo not drawn) [5-O19, N-(2-acetylphenyl)-2-chloropropanamide] | 103.825
O=C(CCl)c1ccc2[nH]c(=O)[nH]c2c1 [10-I14, 5-(2-chloroacetyl)-2,3-dihydro-1H-1,3-benzodiazol-2-one] | 100.313
COc1ccc(C2=NN(C(=O)CCl)C(c3ccc(F)cc3)C2)cc1 (stereo not drawn) [4-M20, 2-chloro-1-[5-(4-fluorophenyl)-3-(4-methoxyphenyl)-4,5-dihydro-1H-pyrazol-1-yl]ethan-1-one] | 115.102
CC(Cl)C(=O)NC(c1ccc(F)cc1)c1cnn(C)c1 (stereo not drawn) [7-C19, 2-chloro-N-[(4-fluorophenyl)(1-methyl-1H-pyrazol-4-yl)methyl]propanamide] | 93.2496
Cc1cc(C(=O)CCl)c(C)n1CCc1ccccc1 [10-B18, 2-chloro-1-[2,5-dimethyl-1-(2-phenylethyl)-1H-pyrrol-3-yl]ethan-1-one] | 102.188
NC(=O)c1ccc(NC(=O)CCl)cc1 [4-P04, 4-(2-chloroacetamido)benzamide] | 95.2835
Cl.O=C(CCl)NC1CCN(Cc2cscn2)CC1 [7-H04, 2-chloro-N-{1-[(1,3-thiazol-4-yl)methyl]piperidin-4-yl}acetamide hydrochloride] | 88.2261
CCCC(=O)Nc1ccc(C(=O)C(C)Cl)cc1 (stereo not drawn) [10-O06, N-[4-(2-chloropropanoyl)phenyl]butanamide] | 121.875
CC(C)N(c1ccccc1)c1ccc(NC(=O)CCl)cc1 [6-I17, 2-chloro-N-{4-[phenyl(propan-2-yl)amino]phenyl}acetamide] | 116.78
Cn1ccnc1C(=O)CCl [10-C15, 2-chloro-1-(1-methyl-1H-imidazol-2-yl)ethan-1-one] | 93.75
C=CC(=O)Nc1ccccc1CCC(N)=O [1-A18, N-[2-(2-carbamoylethyl)phenyl]prop-2-enamide] | 117.099
C=CC(=O)N1CCC(C(=O)N2CCN(CC(C)C)C(=O)C2C)CC1 (stereo not drawn) [2-B08, 3-methyl-1-(2-methylpropyl)-4-[1-(prop-2-enoyl)piperidine-4-carbonyl]piperazin-2-one] | 92.6023
Cl.O=C(CCl)NCC(c1ccccc1Cl)N1CCCC1 (stereo not drawn) [6-G17, 2-chloro-N-[2-(2-chlorophenyl)-2-(pyrrolidin-1-yl)ethyl]acetamide hydrochloride] | 101.415
O=C(CCl)NC1CCS(=O)(=O)c2ccc(F)cc21 (stereo not drawn) [7-H06, 2-chloro-N-(6-fluoro-1,1-dioxo-3,4-dihydro-2H-1lambda6-benzothiopyran-4-yl)acetamide] | 94.1915

SMILES | % of control remaining [%]
CC(C)Oc1ccccc1C=C(C#N)C(=O)Nc1ccc(Cl)cc1 [9-L20, N-(4-chlorophenyl)-2-cyano-3-[2-(propan-2-yloxy)phenyl]prop-2-enamide] | 108.464
O=C(CCl)N1N=C(c2ccco2)CC1c1cccc(Cl)c1 (stereo not drawn) [5-M17, 2-chloro-1-[5-(3-chlorophenyl)-3-(furan-2-yl)-4,5-dihydro-1H-pyrazol-1-yl]ethan-1-one] | 81.9672
CC(C)C(=O)Nc1ccc(C(=O)CCl)cc1 [10-D04, N-[4-(2-chloroacetyl)phenyl]-2-methylpropanamide] | 4.6875
C=CC(=O)Nc1cc(NC(=O)c2ccc([N+](=O)[O-])o2)ccc1F [3-J04, N-[4-fluoro-3-(prop-2-enamido)phenyl]-5-nitrofuran-2-carboxamide] | -4.528
C=CC(=O)N1CCC(n2nc(C)nc2O)CC1 [3-P21, 1-[4-(5-hydroxy-3-methyl-1H-1,2,4-triazol-1-yl)piperidin-1-yl]prop-2-en-1-one] | 126.077
Cc1cc(C(=O)CCl)c(C)n1-c1cccc(Cl)c1 [10-N18, 2-chloro-1-[1-(3-chlorophenyl)-2,5-dimethyl-1H-pyrrol-3-yl]ethan-1-one] | 100.313
Cc1cc(C(=O)CCl)c(C)n1-c1ccon1 [10-F06, 2-chloro-1-[2,5-dimethyl-1-(1,2-oxazol-3-yl)-1H-pyrrol-3-yl]ethan-1-one] | 106.875
N#Cc1c(NC(=O)CCl)oc(-c2ccco2)c1-c1ccco1 [5-D10, 2-chloro-N-[4'-cyano-2'-(furan-2-yl)-[2,3'-bifuran]-5'-yl]acetamide] | 66.6667
CC(Cl)C(=O)NC(C)c1ccc(C(F)(F)F)nc1Cl (stereo not drawn) [7-G09, 2-chloro-N-{1-[2-chloro-6-(trifluoromethyl)pyridin-3-yl]ethyl}propanamide] | 111.774
CC(=O)c1ccc(NC(=O)CCl)cc1 [4-G07, N-(4-acetylphenyl)-2-chloroacetamide] | 93.7589
Cc1cc(C(=O)CCl)c(C)n1-c1ccc(OC(F)(F)F)cc1 [10-G04, 2-chloro-1-{2,5-dimethyl-1-[4-(trifluoromethoxy)phenyl]-1H-pyrrol-3-yl}ethan-1-one] | 115.313
Cc1cc(-n2c(C)cc(C(=O)CCl)c2C)no1 [10-C18, 2-chloro-1-[2,5-dimethyl-1-(5-methyl-1,2-oxazol-3-yl)-1H-pyrrol-3-yl]ethan-1-one] | 123.125
COC(=O)c1cccc(C(=O)CCl)c1 [10-I11, methyl 3-(2-chloroacetyl)benzoate] | 61.5625
Cc1ccc(C=C(C#N)C(=O)Nc2ccccc2C(=O)O)s1 [9-K08, 2-[2-cyano-3-(5-methylthiophen-2-yl)prop-2-enamido]benzoic acid] | 38.0524
C=CCNC(=O)C(C#N)=Cc1sccc1C [9-P07, 2-cyano-3-(3-methylthiophen-2-yl)-N-(prop-2-en-1-yl)prop-2-enamide] | 115.955
O=C(CCl)Nc1nc(-c2ccccc2)cs1 [4-L04, 2-chloro-N-(4-phenyl-1,3-thiazol-2-yl)acetamide] | 143.306
CCOC(=O)c1[nH]c(C)c(C(=O)CCl)c1C [10-A10, ethyl 4-(2-chloroacetyl)-3,5-dimethyl-1H-pyrrole-2-carboxylate] | 136.563
CC(Cl)C(=O)N1CCn2c(nn(CC(=O)N(C)C)c2=O)C1 (stereo not drawn) [7-K17, 2-[7-(2-chloropropanoyl)-3-oxo-2H,3H,5H,6H,7H,8H-[1,2,4]triazolo[4,3-a]pyrazin-2-yl]-N,N-dimethylacetamide] | 89.4819
Cc1cc(C(=O)CCl)c(C)n1-c1ccc(OC(F)F)c(Cl)c1 [10-K04, 2-chloro-1-{1-[3-chloro-4-(difluoromethoxy)phenyl]-2,5-dimethyl-1H-pyrrol-3-yl}ethan-1-one] | 0
C=CC(=O)NC(Cn1cncn1)c1ccccc1 (stereo not drawn) [3-F17, N-[1-phenyl-2-(1H-1,2,4-triazol-1-yl)ethyl]prop-2-enamide] | 118.415
CCN(CC)C(=O)c1ccc(NC(=O)CCl)cc1 [4-C05, 4-(2-chloroacetamido)-N,N-diethylbenzamide] | 84.9929
O=C(CCl)N(Cc1ccc(F)cc1)C1CCCCC1 [4-I13, 2-chloro-N-cyclohexyl-N-[(4-fluorophenyl)methyl]acetamide] | 87.6608
